According to PubChem BioAssay (EPA / NIEHS):
Results filed as inconclusive are left out. The source made the active and inactive calls. Rule for the calls, unless noted: active = hit-call score of the fitted dose curve at least 0.9, where 1 is the maximum; inactive = score below 0.9.

Assays:
[1] = biological target: human RAR-related Orphan Receptor gamma (RORg), RORC (gene 6097) (UniProt P51449); experiment: ATG_RORg_TRANS: Attagene TRANS-FACTORIAL HepG2 Assay for human RAR-related Orphan Receptor gamma (RORg) (AID 2283011; active = hit-call score of the fitted dose curve at least 0.9, where 1 is the maximum)
In short: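 First, HepG2 liver cells were transfected with GAL4-UAS-driven reporter constructs and the RORg-Gal4 fusion. Next, they were treated with chemical for 24 h. Finally, reporter mRNA was quantified by RT-PCR and capillary electrophoresis, with upward activity fitted against DMSO.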

[2] = biological target: Retinoic acid receptor RXR-alpha (Homo sapiens) (UniProt P19793); experiment: ATG_RXRa_TRANS: Attagene TRANS-FACTORIAL HepG2 Assay for human Retinoid X Receptor alpha (RXRa) (AID 2283012; active = hit-call score of the fitted dose curve at least 0.9, where 1 is the maximum)
In short: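 HepG2 cells transiently transfected with multiplexed GAL4-UAS reporter units and chimeric NR-GAL4 fusions, dosed 24 h. Reporter mRNA measured by RT-PCR, FAM labelling, HpaI digestion and capillary electrophoresis; gain-of-signal fitted relative to DMSO baseline.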

[3] = biological target: human Retinoid X Receptor beta (RXRb), RXRB (gene 6257) (UniProt P28702); experiment: ATG_RXRb_TRANS: Attagene TRANS-FACTORIAL HepG2 Assay for human Retinoid X Receptor beta (RXRb) (AID 2283013; active = hit-call score of the fitted dose curve at least 0.9, where 1 is the maximum)
In short: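 HepG2 cells transiently transfected with multiplexed reporter units driven by GAL4-UAS and exogenous chimeric NR-Gal4 proteins; treated 24 h. Reporter mRNA measured by RT-PCR, 6-FAM labelling and capillary electrophoresis; gain-of-signal fitted versus DMSO baseline.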

[4] = read-out: E-selectin (Homo sapiens) (UniProt P16581); experiment: BSK_3C_Eselectin: BioMAP Diversity Plus: 3C Assay for Eselectin Biomarker Activity (AID 2283015); details: primary human endothelial cells (HUVEC); actives raise or lower the signal;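 note: cell surface E-selectin protein quantified by ELISA 24 h after dosing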
In short: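 ELISA read-out of E-selectin on endothelial monolayers after 24 h chemical treatment. Human umbilical vein primary cells served as the system, with DMSO defining baseline activity for bidirectional fitting.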

[5] = read-out: Interleukin-1 alpha (IL1a), IL1A (gene 3552); experiment: BSK_BE3C_IL1a: BioMAP Diversity Plus: BE3C Assay for Interleukin-1 alpha (IL1a) Biomarker Activity (AID 2283016); details: primary human bronchial epithelial cells; actives raise or lower the signal
In short: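 Human primary bronchial epithelial cells (BE3C system) were dosed with compound and IL-1a measured by ELISA 24 h later. Activity was fitted bidirectionally against DMSO baseline; cytotoxicity was tracked in parallel cultures by SRB total-protein staining.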

[6] = read-out: Monocyte Chemoattractant Protein-1 (MCP1), CCL2 (gene 6347); experiment: BSK_3C_MCP1: BioMAP Diversity Plus: 3C Assay for Monocyte Chemoattractant Protein-1 (MCP1) Biomarker Activity (AID 2283017); details: primary human endothelial cells (HUVEC); actives raise or lower the signal
In short: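 ELISA read-out of MCP-1 from human umbilical vein endothelial cell cultures harvested 24 h post-dosing. Gain or loss of signal was fitted relative to DMSO.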

[7] = read-out: Human Leukocyte Antigen - DR isotype (HLADR), HLA-DRA (gene 3122); experiment: BSK_3C_HLADR: BioMAP Diversity Plus: 3C Assay for Human Leukocyte Antigen - DR isotype (HLADR) Biomarker Activity (AID 2283019); details: primary human endothelial cells (HUVEC); actives raise or lower the signal;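 for outcome: ELISA of cell-surface HLA-DR on HUVEC 24 h after dosing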
In short: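 ELISA readout of surface HLA-DR on human umbilical vein endothelium, taken 24 h after chemical treatment. Gain- and loss-of-signal were both fitted relative to DMSO.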

[8] = read-out: Interleukin-8 (IL8), CXCL8 (gene 3576); experiment: BSK_3C_IL8: BioMAP Diversity Plus: 3C Assay for Interleukin-8 (IL8) Biomarker Activity (AID 2283020); details: primary human endothelial cells (HUVEC); actives raise or lower the signal
In short: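 Primary human umbilical vein endothelial cells (3C system) were exposed to test chemical for 24 h, then IL-8 was quantified by ELISA. Responses were fitted bidirectionally against DMSO vehicle as baseline.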

[9] = read-out: Monokine induced gamma interferon (MIG), CXCL9 (gene 4283); experiment: BSK_3C_MIG: BioMAP Diversity Plus: 3C Assay for Monokine induced gamma interferon (MIG) Biomarker Activity (AID 2283021); details: primary human endothelial cells (HUVEC); actives raise or lower the signal
In short: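 Primary human umbilical vein endothelial cells in the 3C system were exposed to chemical for 24 h, after which MIG was quantified by ELISA. Activity was fitted bidirectionally against DMSO as negative control and baseline.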

[10] = BSK_3C_SRB: Viability Assessment in the BioMAP Diversity Plus: 3C Assay (AID 2283023); details: primary human endothelial cells (HUVEC);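 note: fitted both ways against DMSO so a hit may be signal rise or drop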
In short: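 Absorbance at 560 nm of sulforhodamine B-stained (0.1%) total protein served as a cytotoxicity readout in human umbilical vein endothelial cells, 24 h after chemical treatment. Signal was fitted bidirectionally relative to DMSO.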

[11] = read-out: Matrix Metallopeptidase 1 (MMP1), MMP1 (gene 4312); experiment: BSK_BE3C_MMP1: BioMAP Diversity Plus: BE3C Assay for Matrix Metallopeptidase 1 (MMP1) Biomarker Activity (AID 2283024); details: primary human bronchial epithelial cells; actives raise or lower the signal
In short: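 Primary human bronchial epithelial cells were dosed with test chemicals, and MMP1 levels were measured by ELISA 24 h later. Data were fitted bidirectionally against DMSO as the negative control and activity baseline.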

[12] = BSK_3C_Vis: BioMAP Diversity Plus: 3C Assay for Morphology Visualization (AID 2283025); details: primary human endothelial cells (HUVEC);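 note: fitted both ways so gain or loss versus DMSO counts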
In short: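 Human umbilical vein endothelial cells in the 3C system were imaged by light microscopy 24 h after chemical dosing to record cell morphology. Activity was fitted bidirectionally against DMSO as negative control and baseline; the endpoint serves as a background control.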

[13] = read-out: Pselectin, SELP (gene 6403); experiment: BSK_4H_Pselectin: BioMAP Diversity Plus: 4H Assay for Pselectin Biomarker Activity (AID 2283026); details: primary human endothelial cells (HUVEC); actives raise or lower the signal
In short: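 Primary human umbilical vein endothelial cells were exposed to test chemical for 24 h, then cell-surface P-selectin was quantified by ELISA. Activity was fitted bidirectionally against DMSO as negative control and baseline.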

[14] = BSK_4H_SRB: Viability Assessment in the BioMAP Diversity Plus: 4H Assay (AID 2283027); details: primary human endothelial cells (HUVEC);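 note: cells exposed to compound for 24 h before staining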;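 for AC50: curves fitted both ways versus DMSO so AC50 may be loss or gain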
In short: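 Human umbilical vein endothelial cells, 24 h after chemical dosing; total protein measured by 0.1% sulforhodamine B staining after 10% TCA fixation, read at 560 nm. Bidirectional fitting against DMSO.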

[15] = BSK_BE3C_SRB: Viability Assessment in the BioMAP Diversity Plus: BE3C Assay (AID 2283028); details: primary human bronchial epithelial cells
In short: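 Cells (human bronchial epithelial, primary) are treated with chemicals, and after 24 h the parallel cultures are fixed in 10% TCA. These are then stained with 0.1% SRB and read at 560 nm. Gain or loss of signal is fitted relative to DMSO.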

[16] = read-out: Thrombomodulin, THBD (gene 7056); experiment: BSK_3C_Thrombomodulin: BioMAP Diversity Plus: 3C Assay for Thrombomodulin Biomarker Activity (AID 2283029); details: primary human endothelial cells (HUVEC); actives raise or lower the signal
In short: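 Primary human umbilical vein endothelial cells (3C system) were exposed to chemical for 24 h, then thrombomodulin levels were measured by ELISA. Activity was fitted bidirectionally against the DMSO negative control as baseline.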

[17] = read-out: Urokinase-type plasminogen activator receptor (uPAR), PLAUR (gene 5329); experiment: BSK_4H_uPAR: BioMAP Diversity Plus: 4H Assay for Urokinase-type plasminogen activator receptor (uPAR) Biomarker Activity (AID 2283030); details: primary human endothelial cells (HUVEC); actives raise or lower the signal
In short: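 Cell-surface uPAR ELISA signal, measured 24 h after dosing human umbilical vein endothelial cells, was analyzed with bidirectional fitting relative to DMSO. Parallel SRB staining of total protein tracked overt cytotoxicity.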

[18] = biological target: human Thyroid Receptor alpha (THRa1), THRA (gene 7067) (UniProt P10827); experiment: ATG_THRa1_TRANS: Attagene TRANS-FACTORIAL HepG2 Assay for human Thyroid Receptor alpha (THRa1) (AID 2283014; active = hit-call score of the fitted dose curve at least 0.9, where 1 is the maximum)
In short: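 Reporter transcript induction, read by capillary electrophoresis of 6-FAM-labelled RT-PCR products, reflects activity of a transfected THRa1-Gal4 fusion in HepG2 liver cells. Cells were dosed for 24 h; activity was fitted in the positive direction against DMSO.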

[19] = biological target: human Vitamin D Receptor (VDR), VDR (gene 7421) (UniProt P11473); experiment: ATG_VDR_TRANS: Attagene TRANS-FACTORIAL HepG2 Assay for human Vitamin D Receptor (VDR) (AID 2283022; active = hit-call score of the fitted dose curve at least 0.9, where 1 is the maximum)
In short: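 Steps: transfect HepG2 with GAL4-UAS-driven reporter constructs; dose compounds 24 h; isolate RNA, reverse-transcribe, PCR-amplify with 6-FAM-labelled primer extension and HpaI digestion; quantify fragments by capillary electrophoresis relative to DMSO.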

[20] = read-out: Monocyte Chemoattractant Protein-1 (MCP1), CCL2 (gene 6347); experiment: BSK_4H_MCP1: BioMAP Diversity Plus: 4H Assay for Monocyte Chemoattractant Protein-1 (MCP1) Biomarker Activity (AID 2283018); details: primary human endothelial cells (HUVEC); actives raise or lower the signal
In short: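 Human umbilical vein endothelial cells (4H system) dosed with chemical; MCP-1 measured by ELISA 24 h after dosing. Bidirectional curve fitting against DMSO negative control as baseline; parallel SRB total-protein staining tracks overt cytotoxicity.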

Chain of Retinoic acid receptor RXR-alpha (Homo sapiens) (P19793 whole entry, looked up, the tested form may be a part): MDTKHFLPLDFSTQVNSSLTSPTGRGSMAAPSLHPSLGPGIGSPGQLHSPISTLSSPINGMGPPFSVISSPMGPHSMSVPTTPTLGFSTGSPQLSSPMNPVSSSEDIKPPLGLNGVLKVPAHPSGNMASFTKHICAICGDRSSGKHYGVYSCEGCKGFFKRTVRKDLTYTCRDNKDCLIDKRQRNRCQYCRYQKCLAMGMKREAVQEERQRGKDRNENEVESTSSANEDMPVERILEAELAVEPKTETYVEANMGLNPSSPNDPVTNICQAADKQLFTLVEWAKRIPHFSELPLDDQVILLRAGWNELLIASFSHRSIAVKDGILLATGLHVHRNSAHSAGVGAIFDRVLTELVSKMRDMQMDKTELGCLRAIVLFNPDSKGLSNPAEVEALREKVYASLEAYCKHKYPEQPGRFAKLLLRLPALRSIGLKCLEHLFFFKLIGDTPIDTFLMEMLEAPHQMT
Chain of human Retinoid X Receptor beta (RXRb), RXRB (gene 6257) (P28702 whole entry, looked up, the tested form may be a part): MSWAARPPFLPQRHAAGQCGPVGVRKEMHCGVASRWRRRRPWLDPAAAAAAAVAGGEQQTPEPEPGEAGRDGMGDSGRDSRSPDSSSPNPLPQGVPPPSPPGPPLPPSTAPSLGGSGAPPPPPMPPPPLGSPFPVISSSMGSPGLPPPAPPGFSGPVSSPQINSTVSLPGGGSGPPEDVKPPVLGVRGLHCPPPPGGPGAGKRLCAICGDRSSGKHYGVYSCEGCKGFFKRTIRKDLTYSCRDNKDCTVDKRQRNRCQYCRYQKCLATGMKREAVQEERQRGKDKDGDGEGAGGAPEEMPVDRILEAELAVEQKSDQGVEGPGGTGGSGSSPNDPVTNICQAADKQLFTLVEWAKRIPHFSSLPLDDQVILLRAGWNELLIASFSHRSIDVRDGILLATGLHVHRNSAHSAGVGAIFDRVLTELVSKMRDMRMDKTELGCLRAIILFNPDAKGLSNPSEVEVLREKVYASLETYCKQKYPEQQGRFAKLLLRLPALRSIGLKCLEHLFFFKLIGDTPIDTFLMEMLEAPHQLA
Chain of human Thyroid Receptor alpha (THRa1), THRA (gene 7067) (P10827 whole entry, looked up, the tested form may be a part): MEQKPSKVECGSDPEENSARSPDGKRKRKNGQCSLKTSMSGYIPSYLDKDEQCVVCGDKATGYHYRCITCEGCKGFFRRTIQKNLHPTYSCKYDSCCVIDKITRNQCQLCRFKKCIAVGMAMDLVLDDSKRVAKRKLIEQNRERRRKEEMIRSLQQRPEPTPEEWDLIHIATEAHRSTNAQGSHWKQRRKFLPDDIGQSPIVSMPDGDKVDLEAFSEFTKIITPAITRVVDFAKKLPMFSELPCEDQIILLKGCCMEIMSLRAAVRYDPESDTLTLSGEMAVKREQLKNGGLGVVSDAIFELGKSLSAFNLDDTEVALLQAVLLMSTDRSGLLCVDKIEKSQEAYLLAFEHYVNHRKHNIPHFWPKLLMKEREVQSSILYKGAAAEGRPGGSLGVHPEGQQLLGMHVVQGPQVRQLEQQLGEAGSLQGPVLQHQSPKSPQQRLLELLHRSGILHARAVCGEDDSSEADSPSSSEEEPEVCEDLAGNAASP
Chain of E-selectin (Homo sapiens) (P16581 whole entry, looked up): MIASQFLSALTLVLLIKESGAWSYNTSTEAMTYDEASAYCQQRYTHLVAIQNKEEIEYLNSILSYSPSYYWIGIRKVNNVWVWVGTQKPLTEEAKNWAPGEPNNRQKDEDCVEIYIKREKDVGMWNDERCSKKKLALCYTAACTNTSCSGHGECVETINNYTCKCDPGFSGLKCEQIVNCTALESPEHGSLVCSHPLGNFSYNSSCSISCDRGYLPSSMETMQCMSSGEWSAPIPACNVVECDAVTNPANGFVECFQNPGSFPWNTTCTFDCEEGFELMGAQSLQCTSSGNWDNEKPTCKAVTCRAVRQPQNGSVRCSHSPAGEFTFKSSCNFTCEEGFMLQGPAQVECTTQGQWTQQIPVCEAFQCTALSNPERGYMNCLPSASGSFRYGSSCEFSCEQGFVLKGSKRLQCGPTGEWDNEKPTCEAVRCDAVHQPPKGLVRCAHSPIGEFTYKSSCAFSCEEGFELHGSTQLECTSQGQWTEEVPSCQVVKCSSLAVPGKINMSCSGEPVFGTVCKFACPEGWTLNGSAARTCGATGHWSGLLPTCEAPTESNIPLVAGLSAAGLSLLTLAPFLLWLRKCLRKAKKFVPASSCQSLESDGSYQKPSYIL
Chain of human RAR-related Orphan Receptor gamma (RORg), RORC (gene 6097) (P51449 whole entry, looked up, the tested form may be a part): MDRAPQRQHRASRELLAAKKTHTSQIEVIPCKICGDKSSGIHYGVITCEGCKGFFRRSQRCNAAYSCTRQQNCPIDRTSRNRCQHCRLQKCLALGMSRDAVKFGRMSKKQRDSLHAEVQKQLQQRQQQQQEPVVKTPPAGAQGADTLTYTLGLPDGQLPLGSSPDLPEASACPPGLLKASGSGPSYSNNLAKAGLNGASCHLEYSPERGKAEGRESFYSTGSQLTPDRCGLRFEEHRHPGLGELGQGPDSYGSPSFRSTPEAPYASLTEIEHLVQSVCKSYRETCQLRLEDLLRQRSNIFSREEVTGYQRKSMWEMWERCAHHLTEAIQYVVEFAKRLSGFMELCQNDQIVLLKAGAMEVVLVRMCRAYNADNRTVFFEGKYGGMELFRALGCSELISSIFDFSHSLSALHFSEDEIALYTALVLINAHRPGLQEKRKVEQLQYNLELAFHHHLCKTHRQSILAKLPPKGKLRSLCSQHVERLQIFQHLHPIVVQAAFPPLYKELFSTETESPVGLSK
Chain of human Vitamin D Receptor (VDR), VDR (gene 7421) (P11473 whole entry, looked up, the tested form may be a part): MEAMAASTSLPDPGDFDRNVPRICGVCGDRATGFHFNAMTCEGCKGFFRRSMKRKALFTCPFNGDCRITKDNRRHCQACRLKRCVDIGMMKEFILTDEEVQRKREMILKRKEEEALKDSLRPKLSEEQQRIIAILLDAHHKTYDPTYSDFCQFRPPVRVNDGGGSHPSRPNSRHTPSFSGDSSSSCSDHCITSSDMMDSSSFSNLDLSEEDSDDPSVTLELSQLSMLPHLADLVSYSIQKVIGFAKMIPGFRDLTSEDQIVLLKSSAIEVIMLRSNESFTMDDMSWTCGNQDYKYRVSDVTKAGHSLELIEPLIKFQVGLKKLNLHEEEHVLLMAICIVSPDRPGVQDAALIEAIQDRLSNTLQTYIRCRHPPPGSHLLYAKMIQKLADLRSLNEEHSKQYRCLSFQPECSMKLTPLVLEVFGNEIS

With `CCC(=O)Nc1ccc(Cl)c(Cl)c1` the outcome [1] was “inactive”, the outcome [2] was “inactive” and the outcome [3] was “inactive”. For the same molecule, the outcome [4] was “inactive”, the outcome [5] was “inactive” and the outcome [6] was “inactive”. For the same molecule, the AC50 [7] was 6.03 µM (active), the outcome [8] was “inactive” and the outcome [9] was “inactive”. The outcome [10] was “inactive”, the outcome [11] was “inactive” and the AC50 [12] was 9.8 µM (active). The outcome [13] was “inactive”, the outcome [14] was “inactive” and the outcome [15] was “inactive”. For the same molecule, the outcome [16] was “inactive” and the outcome [17] was “inactive”.

With `CCC(=NOC/C=C/Cl)C1=C(O)CC(C2CCOCC2)CC1=O` (stereo not drawn) the outcome [1] was “inactive”, the outcome [2] was “inactive” and the outcome [3] was “inactive”. For the same molecule, the outcome [18] was “inactive”, the outcome [5] was “inactive” and the outcome [6] was “inactive”. The outcome [7] was “inactive”, the outcome [8] was “inactive” and the outcome [9] was “inactive”. For the same molecule, the outcome [10] was “inactive”, the outcome [11] was “inactive” and the outcome [12] was “inactive”. For the same molecule, the outcome [13] was “inactive”, the outcome [14] was “inactive” and the outcome [15] was “inactive”. For the same molecule, the outcome [16] was “inactive” and the outcome [17] was “inactive”.

With `CN1COCN(Cc2cnc(Cl)s2)C1=N[N+](=O)[O-]` the outcome [1] was “inactive”, the outcome [2] was “inactive” and the outcome [3] was “inactive”. The outcome [18] was “inactive”, the outcome [4] was “inactive” and the outcome [5] was “inactive”. For the same molecule, the outcome [6] was “inactive”, the outcome [7] was “inactive” and the outcome [8] was “inactive”. For the same molecule, the outcome [9] was “inactive”, the outcome [19] was “inactive” and the outcome [10] was “inactive”. For the same molecule, the outcome [11] was “inactive”, the outcome [12] was “inactive” and the outcome [13] was “inactive”. For the same molecule, the outcome [14] was “inactive”, the outcome [15] was “inactive” and the outcome [16] was “inactive”. The outcome [17] was “inactive”.

With `CC(C)[C@H](C(=O)O[C@H](C#N)c1cccc(Oc2ccccc2)c1)c1ccc(Cl)cc1` the outcome [1] was “inactive”, the outcome [2] was “inactive” and the outcome [3] was “inactive”. For the same molecule, the outcome [18] was “inactive”, the outcome [4] was “inactive” and the outcome [5] was “inactive”. The outcome [6] was “inactive”, the outcome [20] was “inactive” and the AC50 [7] was 12.9 µM (active). The outcome [8] was “inactive”, the outcome [9] was “inactive” and the AC50 [10] was 5.72 µM (active). The outcome [11] was “inactive”, the outcome [12] was “inactive” and the outcome [13] was “inactive”. For the same molecule, the outcome [14] was “inactive”, the outcome [16] was “inactive” and the outcome [17] was “inactive”.

For `CCOP(=O)(NC(C)C)Oc1ccc(SC)c(C)c1` (stereo not drawn), the outcome [1] was “inactive”, the outcome [2] was “inactive” and the outcome [3] was “inactive”. For the same molecule, the outcome [4] was “inactive”, the outcome [5] was “inactive” and the outcome [6] was “inactive”. For the same molecule, the outcome [20] was “inactive”, the outcome [7] was “inactive” and the outcome [8] was “inactive”. For the same molecule, the outcome [9] was “inactive”, the outcome [10] was “inactive” and the outcome [11] was “inactive”. The outcome [12] was “inactive”, the outcome [13] was “inactive” and the outcome [14] was “inactive”. For the same molecule, the outcome [15] was “inactive”, the outcome [16] was “inactive” and the outcome [17] was “inactive”.

In the case of `COc1cc(OC)nc(Sc2cccc(Cl)c2C(=O)O)n1`, the outcome [1] was “inactive”, the outcome [3] was “inactive” and the outcome [18] was “inactive”. The outcome [5] was “inactive”, the outcome [6] was “inactive” and the outcome [7] was “inactive”. The outcome [8] was “inactive”, the outcome [9] was “inactive” and the outcome [19] was “inactive”. For the same molecule, the outcome [10] was “inactive”, the outcome [11] was “inactive” and the outcome [12] was “inactive”. For the same molecule, the outcome [13] was “inactive”, the outcome [14] was “inactive” and the outcome [15] was “inactive”. The outcome [16] was “inactive” and the outcome [17] was “inactive”.

In the case of `Cc1ccn2nc(S(=O)(=O)Nc3c(F)cccc3F)nc2n1`, the outcome [1] was “inactive”, the outcome [2] was “inactive” and the outcome [3] was “inactive”. For the same molecule, the outcome [4] was “inactive”, the outcome [5] was “inactive” and the outcome [6] was “inactive”. For the same molecule, the outcome [7] was “inactive”, the outcome [8] was “inactive” and the outcome [9] was “inactive”. For the same molecule, the outcome [10] was “inactive”, the outcome [11] was “inactive” and the outcome [12] was “inactive”. The outcome [13] was “inactive”, the AC50 [14] was 0.229 µM (active) and the outcome [15] was “inactive”. The outcome [16] was “inactive” and the outcome [17] was “inactive”.
